Laboratory results: PubChem BioAssay (NCI)
The panel holds about 79,000 compounds, 15% with a hit somewhere; the sample as a whole holds those more often. Rule as the data show it: active = growth inhibition above about 70%; inactive = the rest.

Columns and labels:
[1] = NCI Yeast Anticancer Drug Screen. Data for the rad50 strain (AID 155);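 also: 0% = growth of vehicle-only cultures of the same strain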; conditions: S. cerevisiae rad50 strain growth inhibition; at 50.0 µM; stronger effect = higher value
Outline: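 Genetically altered yeast (DNA repair pathway); compound treatment; growth inhibition vs vehicle ctrl.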

[2] = NCI Yeast Anticancer Drug Screen. Data for the mec2-1 strain (AID 157); conditions: S. cerevisiae mec2-1 strain, at 50.0 µM, stronger effect = higher value
Outline: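 Cells of the genetically defined mec2-1 yeast strain are incubated with test compound. Inhibition of growth is calculated against vehicle-treated controls.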

[3] = NCI Yeast Anticancer Drug Screen. Data for the sgs1 mgt1 strain (AID 161);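 also: 0% = growth of cultures given vehicle only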; conditions: S. cerevisiae sgs1 mgt1 strain, at 50.0 µM, stronger effect = higher value
Outline: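 Genetically altered yeast, compound exposure, growth inhibition relative to vehicle.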

[4] = NCI Yeast Anticancer Drug Screen. Data for the cln2 rad14 strain (AID 165);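 also: 0% = growth equal to vehicle treated cultures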; conditions: S. cerevisiae cln2 rad14 strain, at 50.0 µM, stronger effect = higher value
Outline: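 The screen exposed genetically defined yeast (cln2 rad14) to test compounds and scored growth inhibition relative to vehicle-treated controls.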

[5] = NCI Yeast Anticancer Drug Screen. Data for the bub3 strain (AID 167); conditions: S. cerevisiae bub3 mutant strain, at 50.0 µM, stronger effect = higher value
Outline: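 Yeast carrying a defined mutation is treated with each compound, and growth is compared with that of vehicle-exposed cells to give inhibition.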

[6] = NCI Yeast Anticancer Drug Screen. Data for the mlh1 rad18 strain (AID 175); conditions: S. cerevisiae mlh1 rad18 strain growth inhibition; at 50.0 µM; stronger effect = higher value
Outline: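 Compound-treated yeast growth, normalised to vehicle controls. Strain bears defined DNA repair mutations.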

Measured: growth inhibition

COc1ccc(CCC(=O)O)c(C(CC(=O)O)C(=O)O)c1OS(=O)(=O)c1ccc(C)cc1 (stereo unspecified)
inactive: [1] -21.2% | [2] -30.3% | [3] -40.5% | [4] 6.05% | [5] -33.3% | [6] -21.6%

CN(C)c1ccc(C2c3c(oc4ccccc4c3=O)Oc3oc4ccccc4c(=O)c32)cc1
inactive: [1] 3.8% | [2] -0.15% | [3] -9.85% | [4] 5.4% | [5] 0.35% | [6] -17.5%

Brc1ccc2nc(-c3ccccc3)c3ccccc3c2c1
inactive: [1] -13.7% | [2] -0.45% | [3] -2.35% | [4] -25.4% | [5] 14.8% | [6] -2.65%

Cc1cc2c(C)nn(Cc3ccccc3Cl)c2c(C#N)c1C
inactive: [1] 32.5% | [2] -1.6% | [3] 43% | [4] 23.9% | [5] 26.9% | [6] 44.4%

COc1ccc(CCN(C)C(c2ccccc2)c2ccccc2)cc1OC
inactive: [1] -2.8% | [2] -6.65% | [3] 10.9% | [4] 3.75% | [5] 4.75% | [6] 3.3%

Nc1ncnc2c1ncn2C1OC(C(O)CO)C(O)C1N (stereo unspecified)
inactive: [1] -15.7% | [2] -0.3% | [3] -13.7% | [4] -14.8% | [5] 0.55% | [6] -23.6%

O=[N+]([O-])c1ccc(SC2=NCCCN2)c(Cl)c1
inactive: [1] 36.7% | [2] -0.55% | [3] 33.9% | [4] 11.1% | [5] 32.6% | [6] 26.1%

Cc1cc(Cl)cc(C)c1O
inactive: [1] 39.8% | [2] -10.3% | [3] 6.15% | [4] 0.95% | [5] 14.9% | [6] 11.8%

NC(=O)C(=CNC(=S)Nc1cccc(C(F)(F)F)c1)C(N)=O
inactive: [1] -45% | [2] -44.5% | [3] -14.8% | [4] 16.4% | [5] 5.5% | [6] -56%

CC(=O)OCC1OC(n2cc(CBr)nn2)C(OC(C)=O)C(OC(C)=O)C1OC(C)=O (stereo unspecified)
inactive: [1] 0.3% | [2] 4.9% | [3] -24.1% | [4] -13.6% | [5] 1.7% | [6] -19.9%

CC(=O)N1c2ccccc2C2(C)CCCC(O)C12O (stereo unspecified)
inactive: [1] 8.05% | [2] 6.05% | [3] -3.9% | [4] 1.9% | [5] 6.5% | [6] -23.9%

CCCC1CC(=O)NC1C(=O)O (stereo unspecified)
inactive: [1] -8.75% | [2] -7.85% | [3] -6.85% | [4] -21.9% | [5] -5.25% | [6] -24.4%

Cc1cc(S(=O)(=O)Nc2n[nH]c(Nc3ccccc3)n2)c(SSc2cc(Cl)c(C)cc2S(=O)(=O)Nc2n[nH]c(Nc3ccccc3)n2)cc1Cl
inactive: [1] 12.2% | [2] 37.8% | [3] 4.95% | [4] 11.9% | [5] 12% | [6] 18.2%

CC(=O)NCCOC(=O)c1ccccc1
inactive: [1] 34.5% | [2] 4.75% | [3] 16.4% | [4] -17.9% | [5] 4.05% | [6] 5.9%

Cc1ccc(S(=O)(=O)/N=C/C=P(c2ccccc2)(c2ccccc2)c2ccccc2)cc1
inactive: [1] 11.4% | [2] 7.45% | [3] -22.1% | [4] -19% | [5] -2.1% | [6] -3.65%

Nc1ccc(Cl)cc1C(=O)Oc1ccccn1
inactive: [1] 6.9% | [2] -0.65% | [3] -6.25% | [4] -0.4% | [5] -5.5% | [6] -0.7%

CCCCOC(=O)c1ccc(OCCCC)cc1
inactive: [1] 23.6% | [2] 19.6% | [3] 16.6% | [4] 13.2% | [5] 10.5% | [6] 17.8%

N=C(c1ccc2ccccc2c1)c1ccccc1Cc1ccccc1
inactive: [1] 17.2% | [2] -24.2% | [3] 6.15% | [4] -52.5% | [5] 9.35% | [6] 24.2%

O=C(c1ccccc1)N(N=C(c1ccc([N+](=O)[O-])cc1)c1ccc([N+](=O)[O-])cc1)c1ccccc1
inactive: [1] 24.7% | [2] 15.1% | [3] -6.6% | [4] -5.9% | [5] 5% | [6] 10.6%

CCOC(=O)C(C#N)=C1c2ccccc2Oc2ccccc21
inactive: [1] -3.7% | [2] 0.9% | [3] -2% | [4] -46% | [5] 6.95% | [6] -1.15%

Nc1nc(Cl)cc(NCCCNc2cc(Cl)nc(N)n2)n1
inactive: [1] -1.55% | [2] 6.55% | [3] 13.3% | [4] 1.15% | [5] 3.65% | [6] 4.35%

CC1=C2C(=CC(C)(CO)C2O)C(O)C(C)(O)C12CC2 (stereo unspecified)
inactive: [1] 21.1% | [2] -5.15% | [3] -17.1% | [4] 1.95% | [5] -13.9% | [6] -29.8%

COc1cc(CN2CCCCC2)cc2cc(C(=O)O)c(=O)oc12
inactive: [1] 8.75% | [2] 7.55% | [3] -34.9% | [4] -1.15% | [5] -15.3% | [6] -11.9%

Nc1ccc([N+](=O)[O-])cc1C(=O)O
inactive: [1] 5.1% | [2] 0.9% | [3] -6.8% | [4] -15.7% | [5] 3.05% | [6] 0%

O=c1c(Cc2ccccc2)c(O)cc2n1CCC2
inactive: [1] -14.5% | [2] -14.4% | [3] -10.7% | [4] 8.75% | [5] -5.25% | [6] -10.9%

CC(C)NC(=O)Nc1cccc(Cl)c1
inactive: [1] 0.75% | [2] 7.2% | [3] 17.7% | [4] -18.8% | [5] -23.2% | [6] -1%

COC1CCC(/C(C#N)=C/C2CCC(NC(C)=O)CC2)CC1 (stereo unspecified)
inactive: [1] 3.95% | [2] 0.65% | [3] 25.9% | [4] 1% | [5] 22.1% | [6] 5.2%

NNCCSC1CCCCC1
inactive: [1] 8.9% | [2] 22.1% | [3] 15.3% | [4] -63.1% | [5] -17% | [6] 2.8%

O=C(Cn1c(=O)oc2ccc(C(=O)c3ccc(F)cc3)cc21)c1ccccc1
inactive: [1] -21.4% | [2] -24.5% | [3] -6.25% | [4] -27.9% | [5] -0.2% | [6] -26.9%

CCCCOC(=O)c1ccc(O)cc1.[Zn+2]
inactive: [1] -31.1% | [2] -11.6% | [3] -16.6% | [4] -41.9% | [5] -22.4% | [6] -35.4%

Nc1cc2[nH]cnc2c(=O)[nH]1
inactive: [1] 27.4% | [2] 21.9% | [3] 32.4% | [4] 21.8% | [5] 7.9% | [6] 30.1%

CCCN(CCC)c1ccc(C(=O)c2ccccc2)cc1
inactive: [1] -12.4% | [2] -3% | [3] -1% | [4] -33.8% | [5] 18.6% | [6] -6%

Cc1cccc(N/N=C2\CCSc3ccccc32)c1
inactive: [1] 17.9% | [2] 8.45% | [3] 3.35% | [4] 5.95% | [5] 3.75% | [6] 4%

COc1c(Br)cc(Br)cc1Br
inactive: [1] -1.45% | [2] -5.7% | [3] 14.2% | [4] -47.1% | [5] -10.8% | [6] 6.05%

CO/N=C1\CC(NC(=O)CNC(=O)OC(C)(C)C)c2ccsc21 (stereo unspecified)
inactive: [1] 1.45% | [2] 5.9% | [3] 6.6% | [4] 4.3% | [5] -1.7% | [6] 28.4%

O=C(O)c1ccc(N2C(=O)c3ccccc3C2=O)cc1
inactive: [1] -19.1% | [2] 4.8% | [3] 1.95% | [4] -10.1% | [5] -18.3% | [6] 41.9%

C/C(CC(=O)Nc1ccccc1[N+](=O)[O-])=N\NC(N)=O
inactive: [1] 14.1% | [2] -15.8% | [3] -18.1% | [4] 27.4% | [5] -23.1% | [6] -2.9%

COc1ccc(C(O)Cc2cc(=O)cc(-c3ccccc3)[nH]2)cc1 (stereo unspecified)
inactive: [1] 2.2% | [2] -4.95% | [3] 2.2% | [4] -40.3% | [5] 9.85% | [6] -1.4%

Cc1ccc(OC(=O)c2cccs2)cc1
inactive: [1] 29.6% | [2] 4.95% | [3] -11.9% | [4] -48.1% | [5] 22% | [6] 22.1%

N=c1ncn(Cc2ccccc2)c2nc[nH]c12
inactive: [1] -2.4% | [2] 2% | [3] 1.3% | [4] -3.6% | [5] 10% | [6] -4%

CC(O)(C(=O)c1ccccc1)c1ccccc1 (stereo unspecified)
inactive: [1] -16.4% | [2] -25.1% | [3] -16.4% | [4] -8.15% | [5] -18.4% | [6] 0.6%
